Data on 36 molecules can be found in PubChem BioAssay.

The first assay in a line: small-molecule binders of probe aNOTCH3, primary screen, biochemical, small-molecule microarray, 635/667 nm fluorescence (AID 1120).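 Further: probe is a biotin-tagged antibody raised against NOTCH3 rather than NOTCH3 protein; score merges spot fluorescence near 667 nm with spot signal to noise.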 The conditions noted are these: higher = more signal.
`C=C(C)[C@@H]1CC=C(C(O)C2C=CC3C(=O)NC(=O)C3N2Nc2ccccn2)CC1` (stereo partly specified): the composite z-score stood at 0.441.

On to `O=C1OCCC/C=C\[C@H]2OC34C=CCN(CCN5CCOCC5)C(=O)[C@H]3N(CCCCCO)C(=O)[C@@H]4C12` (stereo partly specified), for which the composite z-score was -0.246.

Regarding `NC(=O)NCC#Cc1ccc2c(c1)[C@]1(C(=O)N2)[C@H](C(N)=O)[C@H]2C(=O)O[C@H](c3ccccc3)[C@H](c3ccccc3)N2[C@@H]1c1ccccc1OCCO`, the composite z-score was determined as 0.121. `COc1ccc([Si](C)(C)[C@H]2[C@H](CCO)O[C@@]3(C(=O)N(Cc4ccccc4)c4ccc(N5C(=O)c6cccc7cccc5c67)cc43)[C@@H]2C)cc1` registered a composite z-score of -0.18.

As for `CN(C)c1ccc(C(O)C2C=CC3C(=O)NC(=O)C3N2Nc2ccc(Cl)cc2Cl)cc1` (stereo unspecified), the composite z-score was found to be 0.0961. The same measure, in the same setting: the result for `COC(=O)C(CC#Cc1ccc2c(c1)[C@]1(C(=O)N2)[C@H](C(=O)N2CCCCCCC2)[C@H]2C(=O)O[C@H](c3ccccc3)[C@H](c3ccccc3)N2[C@@H]1c1ccc(O)cc1)C(=O)OC` reads -0.379; that for `C=CCNC(=O)[C@@H]1[C@H]2C(=O)O[C@H](c3ccccc3)[C@H](c3ccccc3)N2[C@H](c2ccc(OCCO)cc2)[C@@]12C(=O)N(C(=O)OCCOC)c1ccc(C#CC3(O)CCCCCC3)cc12`, 0.353.

As for `CC(C)[Si]1(C(C)C)O[C@@H](c2ccccc2)c2cc(C3CC3)nc(-c3ccc(Oc4ccccc4)cc3)c21`, the composite z-score was -0.157. Same read-out and setting: the result for `[N-]=[N+]=NCc1ccccc1C[C@]1(C(=O)N2CCCCC2)N=C(c2ccc(OCCCO)cc2)O[C@H]1c1ccccc1CN=[N+]=[N-]` reads 0.268; that for `Cc1ccc(N2C(=O)c3ccccc3[C@@H](C(=O)NCC(F)(F)F)[C@@H]2c2ccc(CO)cc2)nc1`, -0.185.

Molecule `CC(C)N1CC=CC23O[C@@H]4/C=C\CCCOC(=O)C4[C@H]2C(=O)N(CCO)[C@@H]3C1=O` (stereo partly specified) yielded a composite z-score of -0.0918. On the same count and under the same terms, the result for `O=C(NCC(F)(F)F)[C@@H]1c2ccccc2C(=O)N(Cc2ccccc2Cl)[C@H]1c1ccc(CO)cc1` reads -0.48. On the same count and under the same terms, with `C=CCNC(=O)[C@H]1[C@@H]2C(=O)O[C@@H](c3ccccc3)[C@@H](c3ccccc3)N2[C@@H](c2ccccc2OCCO)[C@]12C(=O)N(C(=O)OCCOC)c1ccc(C#CCC(C(=O)OC)C(=O)OC)cc12` the figure was -0.0448.

The molecule `C[C@@H]1C=CCC(=O)OC[C@H]2O[C@@H](C=C[C@@H]2O)[C@H](C)C=CCC(=O)OC[C@H]2O[C@H]1C=C[C@@H]2O` showed a composite z-score of 0.716. Still for that read-out and setting: with `Cc1ccc(S[C@]2(C(=O)NCCN3CCOCC3)CC(=O)N(C3Cc4ccccc4C3)[C@@H]2c2ccc(CO)cc2I)cc1` the figure was -0.0903; with `CC(C)CNC(=O)[C@@]1(C)c2ccccc2C(=O)N(Cc2ccc(OC(F)(F)F)cc2)[C@H]1c1ccc(CO)cc1`, -0.241; with `CO[C@H]1COC(=O)CC=C[C@@H](C)COC(=O)[C@@H](C)NC(=O)CC=C[C@@H]1C`, -0.0345. Still for that read-out and setting: the result for `C=C[C@H](OC)[C@@H](OC(=O)Nc1ccc(SC)cc1)c1ccc(O)c(F)c1` reads 0.0864; that for `[N-]=[N+]=NCc1ccccc1C[C@@]1(C(=O)N2CCOCC2)N=C(c2ccc(OCCCO)cc2)O[C@@H]1c1ccccc1N=[N+]=[N-]`, 0.402; that for `[N-]=[N+]=NCc1ccccc1C[C@@]1(C(=O)O)N=C(c2ccc(OCCCO)cc2)O[C@@H]1c1ccccc1N=[N+]=[N-]`, 0.328. Still for that read-out and setting: with `CSCC[C@@H]1NC(=O)CC=C[C@@H](C)COC(=O)[C@H](CCSC)NC(=O)CC=C[C@@H](C)COC1=O` the figure was -0.205; with `C=C(COC)/C(=C/C[C@@H](OC(C)=O)c1cccc(OCCO)c1)c1cc(C(=O)OC)ccc1OC`, -0.0729; with `CCOC(=O)C[C@H]1[C@H](OC(=O)c2cc3ccccc3oc2=O)[C@@H](NC(=O)C2CCCCC2)c2cc(OCCCO)ccc2N1C(=O)c1ccc2ccccc2n1`, -0.0311. For the molecule `C=C(COC)C(=O)CC[C@H](OC(=O)c1ccccc1-c1ccccc1C(=O)O)c1cccc(OCCO)c1`, the composite z-score was 0.123.

Molecule `C=CC[C@]1(C(=O)OC)N=C(c2ccc(OCCCO)cc2)O[C@H]1c1ccccc1CN=[N+]=[N-]` registered a composite z-score of -0.0598.

The next assay can be described thus: small-molecule binders of probe aNOTCH2, primary screen, biochemical, small-molecule microarray, 635/667 nm fluorescence (AID 1121).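 Further: score merges feature fluorescence read at 667 nm with its signal to noise.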 Conditions: higher = more signal.
Turning to `O=[N+]([O-])c1ccc(C[n+]2ccc3ccc(O)cc3c2)o1`, the composite z-score is -0.0746. Same read-out and setting: with `O=C1O[C@@H](c2ccccc2)[C@@H](c2ccccc2)N2[C@@H](c3ccccc3OCCO)[C@]3(C(=O)Nc4ccc(C#CC5=CCCCC5)cc43)[C@@H](C(=O)O)[C@H]12` the figure was -0.0391; with `CCC#CCN(Cc1ccccc1Br)[C@H](/C=C/c1ccccc1)[C@@H](O)Cc1ccccc1`, -0.145.

For `COCCOC(=O)N1C(=O)[C@@]2(c3cc(C#CC4(O)CCCCCC4)ccc31)[C@H](C(=O)N1CCCCCCC1)[C@H]1C(=O)O[C@H](c3ccccc3)[C@H](c3ccccc3)N1[C@@H]2c1ccc(O)cc1`, the composite z-score is 0.337. On the same count and under the same terms, with `C[N+](C)(C)CCCCNC(=O)[C@@H]1C[C@@H]2C(=O)N3CCC[C@H]3C(=O)N2[C@@H]1c1cccc(OCCO)c1` the figure was -0.153; with `C=CCN1C(=O)[C@]2(O[C@H](CCn3cc(CCO)nn3)[C@@H]([Si](C)(C)c3ccc(OC)cc3)[C@@H]2C)c2cc(NC(=O)c3ccc(OC)cc3)ccc21`, -0.044. Same read-out and setting: with `CO[C@H]1COC(=O)[C@@H](Cc2ccccc2)NC(=O)[C@@H](C)COC(=O)CC=C[C@@H]1C` the figure was -0.14; with `O=C1C2C=CC(C(O)c3ccccc3)N(n3cnnc3)C2C(=O)N1Cc1ccccc1` (stereo unspecified), -0.0136. The same measure, in the same setting: the result for `C=C(COC)/C(=C/C[C@@H](OC(=O)c1ccncc1)c1ccc(OCCO)cc1)c1cc(C(=O)OC)ccc1OC` reads -0.0784; that for `O=C1C[C@@](C(=O)NCCN2CCOCC2)(c2ccc([N+](=O)[O-])cc2)[C@@H](c2ccc(CO)cc2)N1C1CCCCC1`, 0.188.

`COc1ccc(NN2C(C(O)c3cc(OC)c(OC)c(OC)c3)C=CC3C(=O)N(C4CCCCC4)C(=O)C32)cc1` (stereo unspecified) came in with a composite z-score of 0.531.

The molecule `C=C(C)[C@@H]1CC=C(C(O)C2C=CC3C(=O)NC(=O)C3N2Nc2ccccn2)CC1` (stereo partly specified) gave a composite z-score of 0.0179.

The molecule `O=C1OCCC/C=C\[C@H]2OC34C=CCN(CCN5CCOCC5)C(=O)[C@H]3N(CCCCCO)C(=O)[C@@H]4C12` (stereo partly specified) showed a composite z-score of -0.162. On the same count and under the same terms, the result for `NC(=O)NCC#Cc1ccc2c(c1)[C@]1(C(=O)N2)[C@H](C(N)=O)[C@H]2C(=O)O[C@H](c3ccccc3)[C@H](c3ccccc3)N2[C@@H]1c1ccccc1OCCO` reads -0.0762; that for `COc1ccc([Si](C)(C)[C@H]2[C@H](CCO)O[C@@]3(C(=O)N(Cc4ccccc4)c4ccc(N5C(=O)c6cccc7cccc5c67)cc43)[C@@H]2C)cc1`, -0.155. Same read-out and setting: the result for `CN(C)c1ccc(C(O)C2C=CC3C(=O)NC(=O)C3N2Nc2ccc(Cl)cc2Cl)cc1` (stereo unspecified) reads 0.046. Same read-out and setting: the result for `COC(=O)C(CC#Cc1ccc2c(c1)[C@]1(C(=O)N2)[C@H](C(=O)N2CCCCCCC2)[C@H]2C(=O)O[C@H](c3ccccc3)[C@H](c3ccccc3)N2[C@@H]1c1ccc(O)cc1)C(=O)OC` reads -0.0829; that for `C=CCNC(=O)[C@@H]1[C@H]2C(=O)O[C@H](c3ccccc3)[C@H](c3ccccc3)N2[C@H](c2ccc(OCCO)cc2)[C@@]12C(=O)N(C(=O)OCCOC)c1ccc(C#CC3(O)CCCCCC3)cc12`, -0.0502; that for `CC(C)[Si]1(C(C)C)O[C@@H](c2ccccc2)c2cc(C3CC3)nc(-c3ccc(Oc4ccccc4)cc3)c21`, -0.125. Molecule `[N-]=[N+]=NCc1ccccc1C[C@]1(C(=O)N2CCCCC2)N=C(c2ccc(OCCCO)cc2)O[C@H]1c1ccccc1CN=[N+]=[N-]` had a composite z-score of -0.0817. For the molecule `Cc1ccc(N2C(=O)c3ccccc3[C@@H](C(=O)NCC(F)(F)F)[C@@H]2c2ccc(CO)cc2)nc1`, the composite z-score was -0.0674.

As to `CC(C)N1CC=CC23O[C@@H]4/C=C\CCCOC(=O)C4[C@H]2C(=O)N(CCO)[C@@H]3C1=O` (stereo partly specified), the composite z-score is -0.0874.

For the molecule `O=C(NCC(F)(F)F)[C@@H]1c2ccccc2C(=O)N(Cc2ccccc2Cl)[C@H]1c1ccc(CO)cc1`, the composite z-score is -0.182. `C=CCNC(=O)[C@H]1[C@@H]2C(=O)O[C@@H](c3ccccc3)[C@@H](c3ccccc3)N2[C@@H](c2ccccc2OCCO)[C@]12C(=O)N(C(=O)OCCOC)c1ccc(C#CCC(C(=O)OC)C(=O)OC)cc12` had a composite z-score of -0.0829. Molecule `C[C@@H]1C=CCC(=O)OC[C@H]2O[C@@H](C=C[C@@H]2O)[C@H](C)C=CCC(=O)OC[C@H]2O[C@H]1C=C[C@@H]2O` showed a composite z-score of -0.0318. The same measure, in the same setting: with `Cc1ccc(S[C@]2(C(=O)NCCN3CCOCC3)CC(=O)N(C3Cc4ccccc4C3)[C@@H]2c2ccc(CO)cc2I)cc1` the figure was 0.116; with `CC(C)CNC(=O)[C@@]1(C)c2ccccc2C(=O)N(Cc2ccc(OC(F)(F)F)cc2)[C@H]1c1ccc(CO)cc1`, -0.0094. Same read-out and setting: the result for `CO[C@H]1COC(=O)CC=C[C@@H](C)COC(=O)[C@@H](C)NC(=O)CC=C[C@@H]1C` reads -0.153. Still for that read-out and setting: with `C=C[C@H](OC)[C@@H](OC(=O)Nc1ccc(SC)cc1)c1ccc(O)c(F)c1` the figure was -0.182; with `[N-]=[N+]=NCc1ccccc1C[C@@]1(C(=O)N2CCOCC2)N=C(c2ccc(OCCCO)cc2)O[C@@H]1c1ccccc1N=[N+]=[N-]`, 0.0753. `[N-]=[N+]=NCc1ccccc1C[C@@]1(C(=O)O)N=C(c2ccc(OCCCO)cc2)O[C@@H]1c1ccccc1N=[N+]=[N-]` showed a composite z-score of -0.0424. `CSCC[C@@H]1NC(=O)CC=C[C@@H](C)COC(=O)[C@H](CCSC)NC(=O)CC=C[C@@H](C)COC1=O` displayed a composite z-score of -0.135.

`C=C(COC)/C(=C/C[C@@H](OC(C)=O)c1cccc(OCCO)c1)c1cc(C(=O)OC)ccc1OC` displayed a composite z-score of -0.125. On the same count and under the same terms, the result for `CCOC(=O)C[C@H]1[C@H](OC(=O)c2cc3ccccc3oc2=O)[C@@H](NC(=O)C2CCCCC2)c2cc(OCCCO)ccc2N1C(=O)c1ccc2ccccc2n1` reads -0.115; that for `C=C(COC)C(=O)CC[C@H](OC(=O)c1ccccc1-c1ccccc1C(=O)O)c1cccc(OCCO)c1`, -0.118; that for `C=CC[C@]1(C(=O)OC)N=C(c2ccc(OCCCO)cc2)O[C@H]1c1ccccc1CN=[N+]=[N-]`, 0.122.
